Source: paper PMC4336329 (PLoS ONE, 2015)
The campaign covered roughly 310,000 compounds. About 14,000 (4.5%) showed an effect of 50% or more. Effects have a minus sign here. The sample as a whole holds a higher share of strong results than the screen did.

What follows are compounds tested against human ether-à-go-go-related gene (hERG) potassium channel (human, UniProt Q12809) (assay: primary screen, population patch clamp on CHO cells stably expressing hERG; higher = less effect of the substance).
Chain of human ether-à-go-go-related gene (hERG) potassium channel (Q12809 whole entry, looked up): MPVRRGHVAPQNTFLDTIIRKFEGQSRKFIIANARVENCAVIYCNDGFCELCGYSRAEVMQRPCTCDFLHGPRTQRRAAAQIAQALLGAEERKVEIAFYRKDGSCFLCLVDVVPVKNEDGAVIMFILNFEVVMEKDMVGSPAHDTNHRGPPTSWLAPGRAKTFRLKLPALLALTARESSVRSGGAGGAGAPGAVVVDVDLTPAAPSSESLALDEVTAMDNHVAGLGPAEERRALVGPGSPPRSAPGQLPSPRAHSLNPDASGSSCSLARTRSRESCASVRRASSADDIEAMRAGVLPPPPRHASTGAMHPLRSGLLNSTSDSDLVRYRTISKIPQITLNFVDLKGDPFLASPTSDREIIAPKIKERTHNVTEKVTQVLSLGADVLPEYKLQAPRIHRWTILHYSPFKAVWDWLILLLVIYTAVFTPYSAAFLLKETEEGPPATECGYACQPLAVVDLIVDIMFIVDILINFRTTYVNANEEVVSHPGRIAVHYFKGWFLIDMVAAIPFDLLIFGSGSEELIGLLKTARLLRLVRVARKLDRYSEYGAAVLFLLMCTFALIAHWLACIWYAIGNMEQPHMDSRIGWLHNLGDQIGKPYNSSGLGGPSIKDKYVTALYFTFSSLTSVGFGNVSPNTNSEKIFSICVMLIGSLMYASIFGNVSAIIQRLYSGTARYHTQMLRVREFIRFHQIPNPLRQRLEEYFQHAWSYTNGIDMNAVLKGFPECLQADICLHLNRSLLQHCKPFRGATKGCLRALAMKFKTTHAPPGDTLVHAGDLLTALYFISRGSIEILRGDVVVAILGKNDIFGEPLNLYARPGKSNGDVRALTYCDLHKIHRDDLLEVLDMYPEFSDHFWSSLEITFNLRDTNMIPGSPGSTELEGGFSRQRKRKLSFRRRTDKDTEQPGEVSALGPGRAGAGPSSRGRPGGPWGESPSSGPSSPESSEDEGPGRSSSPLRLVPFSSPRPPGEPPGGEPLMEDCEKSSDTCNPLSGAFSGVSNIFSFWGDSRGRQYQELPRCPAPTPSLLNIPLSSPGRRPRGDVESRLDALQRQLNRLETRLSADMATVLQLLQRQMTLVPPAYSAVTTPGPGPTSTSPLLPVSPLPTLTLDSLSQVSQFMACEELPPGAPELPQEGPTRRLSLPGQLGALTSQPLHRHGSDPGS
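Note: peak tail current of the secondary pulse compared with the same well before compound.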

Compound	hERG current change (%, negative = inhibition) at 10uM
CC1CCN(C(=O)c2cccc(S(=O)(=O)N3CCN(c4ccccc4)CC3)c2)CC1	2.41%
CC(=O)Nc1ccc(SC[C@H](CC(C)C)N2CCN(CC(C)C)CCC2=O)cc1	-28.1%
Cc1ccc(CN(C(=O)c2cc(=O)c3cc(C)cc(C)c3o2)C2CCS(=O)(=O)C2)cc1 (stereo not drawn)	-32.1%
CC(C)CC(=O)NC(=S)Nc1sc2c(c1C(N)=O)CCC2	15.7%
CCN(CC)C(=O)c1c[nH]c2ccc(S(=O)(=O)Nc3cc(C)cc(C)c3)cc2c1=O	-0.741%
Cc1csc(NC(=O)CSc2nncn2C)n1	19%
COc1ccc(-n2cnc3cc(C(=O)NCCN4CCOCC4)ccc32)cc1	-23.8%
Cc1cc(C)c(S(=O)(=O)Nc2cccc3nsnc23)c(C)c1	-3.18%
Cc1oc2c(C)c3oc(=O)c(CCC(=O)NCCCN4CCOCC4)c(C)c3cc2c1C	-6.99%
Cc1ccc2c(c1)N(C(=O)CCC(=O)NCCCN1CCOCC1)CC(C)O2 (stereo not drawn)	-13.5%
O=C(CNC(=O)/C(=C\c1ccccc1)NC(=O)c1ccc(Br)cc1)OCc1ccccc1	-69.1%
Br.CC(C)(C)c1cc(C2=CSC3=NCCN23)cc(C(C)(C)C)c1O	-76.2%
Cc1ccc(S(=O)(=O)N2CCN(CC(=O)Nc3ccc(N4CCOCC4)cc3)CC2)cc1C	-11.5%
COc1cc(C)c(CN2CCC(n3nccc3NC(=O)C3CCOC3)CC2)cc1C (stereo not drawn)	-18.2%
CC(=O)c1ccc(S(=O)(=O)NCC(=O)N2CCN(C/C=C/c3ccccc3)CC2)cc1	-38.7%
Cc1sc2ncnc(N3CCC(C(=O)Nc4ccc(Br)cc4Br)CC3)c2c1C	-7.07%
Cc1cccc(NC(=O)N2CCCC2)c1	12.4%
Cc1ccc(C)c(-n2cc(CNCCc3cnccn3)c(-c3ccccc3)n2)c1	-67.1%
Fc1ccc2nc(C3CCCCN3Cc3nc(CC4CC4)no3)[nH]c2c1 (stereo not drawn)	0.821%
COc1ccc(CNC(=O)CN(Cc2ccc(OC)cc2)C(=O)CCC(=O)Nc2ccccn2)cc1	-64.4%
Cc1ccc(Nc2nnc(-c3ccncc3)s2)c(Br)c1	-59.3%

Compound	hERG current change (%, negative = inhibition) at 10uM
COc1ccc(N(Cc2ccccc2)S(=O)(=O)c2cc(C(=O)O)ccc2Cl)cc1	5.3%
COc1ccc(NC(=O)CN2CCN(Cc3ccc4c(c3)OCO4)CC2)cc1OC.O=C(O)C(=O)O	-17.4%
CC1CCCC(C)N1C(=O)c1cc(F)c(F)cc1Cl (stereo not drawn)	16.1%
COc1ccc(C(=O)C[n+]2ccc3c(c2)nc(-c2cc(OC)c(OC)cc2OC)n3C)cc1.[Br-]	6.93%
COC(=O)CSc1ncnc2c1sc1nc(-c3ccco3)c3c(c12)CC(C)(C)OC3	3.01%
O=C(c1ccc2c(c1)OCO2)N1CCN(c2cccc(C(F)(F)F)c2)CC1	-53.8%
CCN(CC)CCN(C(=O)C1=COCCO1)c1nc2c(OC)ccc(OC)c2s1.Cl	-78.3%
CCN1CCN(CC(O)COC(c2ccccc2)c2ccccc2)CC1 (stereo not drawn)	-17.1%
COc1ccc2cc3cc(C(=O)NCCN4CCN(Cc5ccccc5)CC4)oc3nc2c1	-71.8%
COc1ccc(S(=O)(=O)N2CCC(C(=O)NCCCc3ccccc3)CC2)cc1	-35.9%
COCCCNC(=O)Cn1cc(C(C)=O)c2ccccc21	17.7%
O=C(Nc1ccc(F)cc1F)N1CCN(C/C=C/c2ccccc2)CC1	-39.9%
O=C(CSc1nc(=O)n(CCCN2CCOCC2)c2c1CCC2)Nc1ccc(F)cc1F	-41.8%
O=C(CSc1nnc(NC(=O)C2CC2)s1)Nc1ccc(F)cc1	12.5%
Cn1c(Cn2c(=O)sc3ccccc32)nnc1SCc1ccccc1F	-19.9%
Cc1cc(=O)n2nc(N3CCC(C(=O)N4CCN(c5ccccc5)CC4)CC3)sc2n1	-11.9%
CCN(CC)S(=O)(=O)c1ccc(N(C)Cc2cccnc2)nc1	-15.2%
CCCCOC(=O)Nc1nc2ccc([N+](=O)[O-])cc2s1	15.1%
COc1cc(C(C)=O)ccc1OCCCN1CCC(Cc2ccccc2)CC1.O=C(O)C(=O)O	-77.9%
O=C(Nc1ccc(OCc2ccccc2Cl)cc1)c1cccnc1	1.02%
CC(C)c1ccc(N=c2c([N+](=O)[O-])nn(-c3ccc4c(c3)OCCO4)n2O)cc1	1.98%
